Laboratory results reported in the supplement of paper PMC11732987, “Enantioselective OTUD7B fragment discovery through chemoproteomics screening and high-throughput optimisation” (Communications Chemistry, 2025).

Tests used:
Assay in all cases: log2 ratio of Biotin-Ahx-Ub-VS probe labelling (fragment/DMSO); higher = less target engagement (more negative = stronger competition), active = hit call of the paper (q ≤ 0.05, log2 ratio ≤ -1)
Settings in all cases: compound concentration: 200 uM; treatment time: 3 h
USP34 = USP34 (UniProt Q70CQ2)
Summary of the method: (§1)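 Labelled DUBs from HEK293T lysate were NeutrAvidin-enriched, digested with LysC and trypsin, and run by diaPASEF LC-MS/MS. Before that, each 495 µg sample in Tris/CHAPS/IGEPAL buffer with protease inhibitors was treated in triplicate with fragment at 200 µM or vehicle for 3 h, then with Biotin-Ahx-Ub-VS at 0.5 µM final for 1 h. Values are average log2 ratios of fragment over vehicle by unpaired t-test, based on global-median-normalised Spectronaut label-free quantities from proteins with ≥2 unique peptides.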

USP36 = target: T1, USP36 (UniProt Q9P275)
T1 sequence (whole entry): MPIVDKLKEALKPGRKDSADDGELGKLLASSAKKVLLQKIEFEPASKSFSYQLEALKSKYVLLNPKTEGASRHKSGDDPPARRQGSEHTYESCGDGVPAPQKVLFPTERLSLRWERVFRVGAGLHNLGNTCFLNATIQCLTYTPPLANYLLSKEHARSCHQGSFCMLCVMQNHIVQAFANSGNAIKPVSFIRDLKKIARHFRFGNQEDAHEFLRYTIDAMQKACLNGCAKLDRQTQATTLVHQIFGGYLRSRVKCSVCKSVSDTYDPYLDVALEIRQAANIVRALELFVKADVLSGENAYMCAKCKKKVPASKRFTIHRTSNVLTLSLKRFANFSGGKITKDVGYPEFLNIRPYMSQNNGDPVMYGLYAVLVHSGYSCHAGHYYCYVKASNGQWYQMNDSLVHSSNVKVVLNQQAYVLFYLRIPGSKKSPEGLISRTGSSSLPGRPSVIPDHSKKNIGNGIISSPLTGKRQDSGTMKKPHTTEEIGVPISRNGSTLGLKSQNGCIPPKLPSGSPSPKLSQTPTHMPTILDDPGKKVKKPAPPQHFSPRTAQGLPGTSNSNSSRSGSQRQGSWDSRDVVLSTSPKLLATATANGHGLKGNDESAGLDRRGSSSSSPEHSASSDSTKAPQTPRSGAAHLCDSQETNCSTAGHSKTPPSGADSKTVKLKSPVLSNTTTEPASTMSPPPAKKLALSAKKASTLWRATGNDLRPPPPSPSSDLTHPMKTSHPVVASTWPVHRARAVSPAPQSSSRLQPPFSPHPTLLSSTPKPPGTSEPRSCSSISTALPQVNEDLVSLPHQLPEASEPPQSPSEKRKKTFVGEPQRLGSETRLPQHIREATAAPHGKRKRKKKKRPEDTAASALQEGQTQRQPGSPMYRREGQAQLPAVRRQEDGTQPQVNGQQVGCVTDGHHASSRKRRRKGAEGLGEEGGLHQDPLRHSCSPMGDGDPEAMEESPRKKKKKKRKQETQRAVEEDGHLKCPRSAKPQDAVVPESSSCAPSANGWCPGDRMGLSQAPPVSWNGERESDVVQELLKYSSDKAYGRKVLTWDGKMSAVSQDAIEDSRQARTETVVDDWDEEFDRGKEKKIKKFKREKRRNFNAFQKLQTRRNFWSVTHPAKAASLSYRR
Summary of the method: as §1

USP38 = target: T2, USP38 (UniProt Q8NB14)
T2 sequence (whole entry): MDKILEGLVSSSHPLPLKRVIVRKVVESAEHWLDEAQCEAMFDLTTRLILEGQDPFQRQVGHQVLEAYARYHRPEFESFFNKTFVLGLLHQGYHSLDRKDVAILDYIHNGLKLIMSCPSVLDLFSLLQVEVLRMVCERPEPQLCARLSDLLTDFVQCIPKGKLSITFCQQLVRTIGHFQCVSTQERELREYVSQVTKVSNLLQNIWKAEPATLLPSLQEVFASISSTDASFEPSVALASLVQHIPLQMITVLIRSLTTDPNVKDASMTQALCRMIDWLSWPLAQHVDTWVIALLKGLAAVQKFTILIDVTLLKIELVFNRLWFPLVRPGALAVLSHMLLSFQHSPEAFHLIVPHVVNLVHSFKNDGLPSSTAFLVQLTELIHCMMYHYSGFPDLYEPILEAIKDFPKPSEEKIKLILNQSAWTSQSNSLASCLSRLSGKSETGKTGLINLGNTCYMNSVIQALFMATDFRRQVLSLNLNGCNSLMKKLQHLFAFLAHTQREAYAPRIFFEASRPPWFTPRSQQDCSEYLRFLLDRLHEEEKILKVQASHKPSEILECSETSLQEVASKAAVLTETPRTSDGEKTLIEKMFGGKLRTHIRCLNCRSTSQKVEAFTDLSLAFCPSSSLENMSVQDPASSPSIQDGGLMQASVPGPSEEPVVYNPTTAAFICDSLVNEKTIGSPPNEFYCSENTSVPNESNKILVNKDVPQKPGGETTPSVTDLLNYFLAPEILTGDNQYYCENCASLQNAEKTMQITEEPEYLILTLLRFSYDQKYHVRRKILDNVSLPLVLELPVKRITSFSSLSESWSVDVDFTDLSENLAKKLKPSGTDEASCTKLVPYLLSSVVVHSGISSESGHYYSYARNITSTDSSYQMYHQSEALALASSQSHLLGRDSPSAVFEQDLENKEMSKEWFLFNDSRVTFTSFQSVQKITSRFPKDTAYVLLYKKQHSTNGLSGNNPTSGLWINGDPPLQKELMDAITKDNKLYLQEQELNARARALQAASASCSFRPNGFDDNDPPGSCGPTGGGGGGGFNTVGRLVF
Summary of the method: as §1

USP39 = target: T3, USP39 (UniProt Q53GS9)
T3 sequence (whole entry): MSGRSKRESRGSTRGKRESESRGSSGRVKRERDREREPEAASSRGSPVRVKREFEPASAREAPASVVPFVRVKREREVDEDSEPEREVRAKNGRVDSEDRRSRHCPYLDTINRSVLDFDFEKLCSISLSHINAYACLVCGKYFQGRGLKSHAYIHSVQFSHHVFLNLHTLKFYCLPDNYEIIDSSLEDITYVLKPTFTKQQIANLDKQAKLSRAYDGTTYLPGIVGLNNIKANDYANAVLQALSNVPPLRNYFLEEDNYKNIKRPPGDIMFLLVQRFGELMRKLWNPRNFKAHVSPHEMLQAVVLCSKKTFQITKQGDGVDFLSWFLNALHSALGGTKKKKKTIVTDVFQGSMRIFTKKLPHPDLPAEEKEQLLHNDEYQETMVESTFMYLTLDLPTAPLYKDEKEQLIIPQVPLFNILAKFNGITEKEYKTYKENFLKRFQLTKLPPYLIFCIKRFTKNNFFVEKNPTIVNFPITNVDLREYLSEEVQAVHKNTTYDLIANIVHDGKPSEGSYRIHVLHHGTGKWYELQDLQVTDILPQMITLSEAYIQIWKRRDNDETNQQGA
Summary of the method: as §1

USP4 = target: T4, USP4 (UniProt Q13107)
T4 sequence (whole entry): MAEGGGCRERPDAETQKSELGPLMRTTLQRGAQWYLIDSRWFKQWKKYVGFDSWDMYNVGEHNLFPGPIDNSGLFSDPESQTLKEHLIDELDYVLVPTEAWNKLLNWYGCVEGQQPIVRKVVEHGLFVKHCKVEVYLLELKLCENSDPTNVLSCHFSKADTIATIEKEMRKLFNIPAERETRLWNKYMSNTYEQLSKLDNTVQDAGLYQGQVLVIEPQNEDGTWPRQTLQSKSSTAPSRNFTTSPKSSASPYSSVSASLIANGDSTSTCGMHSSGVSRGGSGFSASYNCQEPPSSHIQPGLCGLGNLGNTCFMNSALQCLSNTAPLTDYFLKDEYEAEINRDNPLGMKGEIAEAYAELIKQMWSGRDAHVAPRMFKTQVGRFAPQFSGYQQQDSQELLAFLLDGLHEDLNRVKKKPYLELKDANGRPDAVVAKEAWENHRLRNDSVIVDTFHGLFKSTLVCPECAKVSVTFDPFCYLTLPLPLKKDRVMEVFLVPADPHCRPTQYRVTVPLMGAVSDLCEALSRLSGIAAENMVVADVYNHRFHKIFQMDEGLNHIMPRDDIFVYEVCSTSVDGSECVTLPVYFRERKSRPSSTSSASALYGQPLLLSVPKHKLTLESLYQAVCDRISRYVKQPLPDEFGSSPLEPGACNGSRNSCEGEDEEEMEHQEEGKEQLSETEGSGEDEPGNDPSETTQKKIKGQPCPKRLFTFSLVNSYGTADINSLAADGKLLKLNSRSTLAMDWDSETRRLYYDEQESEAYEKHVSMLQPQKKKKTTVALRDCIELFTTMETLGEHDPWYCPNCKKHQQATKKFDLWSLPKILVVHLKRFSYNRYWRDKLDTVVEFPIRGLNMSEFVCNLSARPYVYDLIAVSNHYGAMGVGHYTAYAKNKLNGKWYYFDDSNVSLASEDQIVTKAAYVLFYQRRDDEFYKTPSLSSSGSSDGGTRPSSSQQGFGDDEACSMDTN
Summary of the method: as §1

Measured: log2 ratio of Biotin-Ahx-Ub-VS probe labelling

Sequence of USP34 (Q70CQ2 whole entry, the tested form may be a part): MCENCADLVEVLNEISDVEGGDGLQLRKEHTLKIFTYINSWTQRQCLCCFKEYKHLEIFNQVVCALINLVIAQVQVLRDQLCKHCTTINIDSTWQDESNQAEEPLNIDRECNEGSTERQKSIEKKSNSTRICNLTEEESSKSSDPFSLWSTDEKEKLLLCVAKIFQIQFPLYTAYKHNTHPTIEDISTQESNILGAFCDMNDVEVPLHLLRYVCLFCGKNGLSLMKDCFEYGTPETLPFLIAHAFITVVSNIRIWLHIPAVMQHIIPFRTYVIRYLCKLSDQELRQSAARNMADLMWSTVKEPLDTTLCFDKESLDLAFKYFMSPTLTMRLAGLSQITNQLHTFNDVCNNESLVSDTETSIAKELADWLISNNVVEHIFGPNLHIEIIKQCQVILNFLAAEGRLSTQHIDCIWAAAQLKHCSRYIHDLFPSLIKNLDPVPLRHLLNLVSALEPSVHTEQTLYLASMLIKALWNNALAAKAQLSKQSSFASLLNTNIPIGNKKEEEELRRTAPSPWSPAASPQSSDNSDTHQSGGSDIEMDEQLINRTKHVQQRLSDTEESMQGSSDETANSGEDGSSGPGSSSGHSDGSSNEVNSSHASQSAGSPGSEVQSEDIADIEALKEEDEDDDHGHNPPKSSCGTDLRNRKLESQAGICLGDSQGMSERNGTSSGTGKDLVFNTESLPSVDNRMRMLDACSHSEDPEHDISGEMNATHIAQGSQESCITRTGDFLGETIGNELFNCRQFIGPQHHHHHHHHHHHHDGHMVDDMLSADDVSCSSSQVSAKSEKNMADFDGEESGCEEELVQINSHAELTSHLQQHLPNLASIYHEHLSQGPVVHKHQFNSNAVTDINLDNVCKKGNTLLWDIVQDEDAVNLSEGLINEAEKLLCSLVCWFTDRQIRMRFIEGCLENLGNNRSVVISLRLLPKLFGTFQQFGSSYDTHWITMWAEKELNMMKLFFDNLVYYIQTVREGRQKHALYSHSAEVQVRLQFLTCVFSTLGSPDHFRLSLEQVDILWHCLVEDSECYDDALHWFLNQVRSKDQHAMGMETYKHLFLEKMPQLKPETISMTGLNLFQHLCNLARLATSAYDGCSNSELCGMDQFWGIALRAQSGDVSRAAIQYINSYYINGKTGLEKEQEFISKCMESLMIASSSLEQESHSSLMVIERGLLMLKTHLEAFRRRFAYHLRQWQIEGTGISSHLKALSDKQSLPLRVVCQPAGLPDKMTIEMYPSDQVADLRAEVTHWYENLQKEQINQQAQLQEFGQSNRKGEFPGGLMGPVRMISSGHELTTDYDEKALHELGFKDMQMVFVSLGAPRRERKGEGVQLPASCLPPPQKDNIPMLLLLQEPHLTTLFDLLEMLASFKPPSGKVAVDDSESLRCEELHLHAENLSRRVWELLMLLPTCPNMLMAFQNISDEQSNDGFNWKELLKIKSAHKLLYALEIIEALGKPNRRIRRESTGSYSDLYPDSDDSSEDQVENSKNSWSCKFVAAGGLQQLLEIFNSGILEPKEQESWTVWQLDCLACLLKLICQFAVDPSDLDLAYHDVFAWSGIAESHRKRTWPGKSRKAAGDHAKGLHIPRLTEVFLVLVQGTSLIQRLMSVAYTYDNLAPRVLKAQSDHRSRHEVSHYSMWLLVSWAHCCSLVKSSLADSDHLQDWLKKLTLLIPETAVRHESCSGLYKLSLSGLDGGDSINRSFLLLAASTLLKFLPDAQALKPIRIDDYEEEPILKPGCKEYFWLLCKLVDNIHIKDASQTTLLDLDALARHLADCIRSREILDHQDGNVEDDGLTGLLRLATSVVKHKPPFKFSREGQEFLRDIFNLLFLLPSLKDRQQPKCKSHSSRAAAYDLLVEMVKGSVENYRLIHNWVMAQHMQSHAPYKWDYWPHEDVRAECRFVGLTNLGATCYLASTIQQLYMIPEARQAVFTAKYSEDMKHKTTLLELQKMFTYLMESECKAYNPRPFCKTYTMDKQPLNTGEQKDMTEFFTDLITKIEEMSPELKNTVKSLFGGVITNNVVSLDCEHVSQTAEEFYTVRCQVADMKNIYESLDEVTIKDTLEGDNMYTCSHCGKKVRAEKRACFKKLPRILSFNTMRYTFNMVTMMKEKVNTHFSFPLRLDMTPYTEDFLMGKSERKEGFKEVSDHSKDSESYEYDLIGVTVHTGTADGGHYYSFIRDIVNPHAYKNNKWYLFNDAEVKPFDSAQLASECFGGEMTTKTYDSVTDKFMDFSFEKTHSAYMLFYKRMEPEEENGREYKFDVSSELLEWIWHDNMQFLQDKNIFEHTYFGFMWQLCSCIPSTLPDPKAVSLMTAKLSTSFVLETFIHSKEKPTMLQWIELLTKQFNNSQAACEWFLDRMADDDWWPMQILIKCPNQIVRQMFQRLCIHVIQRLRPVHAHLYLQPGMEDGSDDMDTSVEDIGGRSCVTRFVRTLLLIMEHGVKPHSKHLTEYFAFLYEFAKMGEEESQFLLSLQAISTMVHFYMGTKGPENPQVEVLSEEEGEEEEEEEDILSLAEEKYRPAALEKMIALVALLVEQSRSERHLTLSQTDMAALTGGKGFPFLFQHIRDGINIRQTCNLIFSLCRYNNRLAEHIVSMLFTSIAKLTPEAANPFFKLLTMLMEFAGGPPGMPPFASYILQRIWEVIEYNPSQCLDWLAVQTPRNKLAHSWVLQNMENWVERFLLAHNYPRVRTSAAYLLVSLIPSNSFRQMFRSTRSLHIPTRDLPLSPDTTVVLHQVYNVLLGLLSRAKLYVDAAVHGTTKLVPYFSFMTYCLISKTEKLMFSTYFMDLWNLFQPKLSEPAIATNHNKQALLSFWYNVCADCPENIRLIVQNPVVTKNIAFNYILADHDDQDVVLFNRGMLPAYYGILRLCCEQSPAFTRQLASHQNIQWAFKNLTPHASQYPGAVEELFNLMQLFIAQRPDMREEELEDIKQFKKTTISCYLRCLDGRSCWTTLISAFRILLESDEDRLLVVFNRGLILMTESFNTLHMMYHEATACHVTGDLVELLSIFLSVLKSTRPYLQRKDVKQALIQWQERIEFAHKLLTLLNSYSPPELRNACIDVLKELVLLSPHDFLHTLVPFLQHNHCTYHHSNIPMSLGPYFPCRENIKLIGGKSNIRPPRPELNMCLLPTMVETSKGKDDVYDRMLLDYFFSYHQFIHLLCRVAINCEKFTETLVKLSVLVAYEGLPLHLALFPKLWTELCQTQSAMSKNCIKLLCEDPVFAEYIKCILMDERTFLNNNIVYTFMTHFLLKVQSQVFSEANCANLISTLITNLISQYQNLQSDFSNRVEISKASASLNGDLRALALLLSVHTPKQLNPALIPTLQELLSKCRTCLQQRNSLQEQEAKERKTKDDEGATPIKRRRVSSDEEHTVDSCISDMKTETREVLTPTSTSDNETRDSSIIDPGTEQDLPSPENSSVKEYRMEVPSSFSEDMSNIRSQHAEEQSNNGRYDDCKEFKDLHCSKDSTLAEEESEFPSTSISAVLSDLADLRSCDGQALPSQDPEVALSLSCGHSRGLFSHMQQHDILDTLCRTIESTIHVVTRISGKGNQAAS

O=C(CCl)NCc1cccc(N2CCCC2=O)c1
inactive: USP34 -0.203 | USP36 -0.212 | USP38 -0.128 | USP39 -0.0958 | USP4 0.0693
